Consider 17 compounds from PubChem BioAssay (NCATS).

Each structure is given as a SMILES string. Values joined by “and” are separate entries in the source; they are usually repeats but may differ in a detail not shown here. Identical values can stand only once. Records with an inconclusive call do not appear. Values without a mark were called inactive. Active and inactive are the calls of the source. The call rests on the fitted dose curve; in most records, active means well fitted inhibition curve with a large enough effect; inconclusive means small, poorly fitted or top-dose-only effect; inactive means flat fitted curve, though single readings scatter.

The subject of one experiment is TAB165. Description: qHTS profiling for inhibitors of Plasmodium falciparum proliferation (AID 504749). Further: potency means the concentration at half of the fitted maximal effect. The note with it: P. falciparum in erythrocytes, SYBR Green DNA, 72 h; series mostly up to 28.7 µM. The essentials: (§1)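 Quantitative HTS: compounds pinned into medium, infected erythrocytes added (0.3% parasitemia, 2.5% hematocrit), 72 h culture at 37 C under 5% CO2. Saponin/Triton lysis with SYBR Green I, overnight RT, then fluorescence read.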

A further experiment has as its system W2. Described as above. The note with it: P. falciparum in erythrocytes, SYBR Green DNA, 72 h; series mostly up to 28.7 µM. The procedure, abridged: as §1
Another experiment relates to CRL-7250. Description: Cytotoxic Profiling of Annotated Libraries Using Quantitative High-Throughput Screening (AID 1296008). Further: potency means the concentration at half of the fitted maximal effect. On max response: on the % scale 0 is the no-effect control and ±100 the full control effect. The note with it: Five cell lines viability, CellTiter-Glo ATP luminescence, 48-72 h; max response: hits give low values. The essentials:
(§2)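 Compounds were pin-transferred onto cells and incubated 48 or 72 hr at 37 degree Celsius, 95% humidity. CellTiter-Glo was added, plates sat 10 min at room temperature, then ATP-coupled luminescence was imaged as the viability read-out.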
(Cellular ATP, detected with luciferase, serves as a proxy for viable cell number.)

A further experiment concerns HEK293. The description is as above. The note with it: Five cell lines viability, CellTiter-Glo ATP luminescence, 48-72 h; max response: hits give low values. The essentials:
as §2

For experiment [1], the system named is HaCat. The experiment is described as above. The note with it: Five cell lines viability, CellTiter-Glo ATP luminescence, 48-72 h; max response: hits give low values. The procedure, abridged:
as §2

Another experiment has as its system NIH3T3. The description is as above. The note with it: Five cell lines viability, CellTiter-Glo ATP luminescence, 48-72 h; max response: hits give low values. The procedure, abridged: as §2
The next experiment deals with HEK293T. Description: qHTS assay to identify novel small-molecules to repurpose for Merkel cell carcinoma treatment (AID 1296009). On activity change, negative = cytotoxicity: on the % scale 0 is the no-effect control and ±100 the full control effect. The note with it: MCC and control cell lines, CellTiter-Glo viability, 72 h; at 44.8 µM (top of the series) unless noted. The procedure, abridged:
(§3)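 Viability readout: ATP luminescence (CellTiter-Glo) after 72 hr drug exposure at 37 degree celsius. Dose-response format was 8 points for NPC and 11 points for MIPE; data normalized to in-plate controls.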

The subject of a further experiment is MCC-13. Described as above. Conditions: MCC and control cell lines, CellTiter-Glo viability, 72 h; series mostly up to 46 µM. The essentials:
as §3

The test system of experiment [2] is HACAT. The description is as above. Conditions: MCC and control cell lines, CellTiter-Glo viability, 72 h; at 44.8 µM (top of the series) unless noted. The procedure, abridged:
as §3

A further experiment concerns KB-3-1. Description: Cytotoxic Profiling of Annotated Libraries Using Quantitative High-Throughput Screening (AID 1296008). Further: potency means the concentration at half of the fitted maximal effect. On max response: on the % scale 0 is the no-effect control and ±100 the full control effect. The note with it: Five cell lines viability, CellTiter-Glo ATP luminescence, 48-72 h; max response: hits give low values. The essentials:
as §2
Further: nearly all actives have a fitted effect of over 60% in size.

Consider `CC(C)(C)C(=O)NCCCC(=O)O`, for which the Potency result in the experiment with TAB165, in the experiment with W2 and with MCC-13 was “inactive” in each case. Besides, the max response in the experiment on CRL-7250 was -4.98%; in the experiment with HaCat [1], 4.53%. Further, the call with HEK293, with NIH3T3 and with HEK293T was inactive.
For `Cc1ccc2nc(N)[nH]c(=O)c2c1Sc1ccncc1`, the Potency with TAB165 is 2 µM (active); in the experiment on HEK293 it was 8.2 µM (active); in the experiment with HaCat [1], 1.33 µM (active) and 2.59 µM (active); in the experiment with NIH3T3, 2.37 µM (active) and 6.51 µM (active). Besides, the max response in the experiment on CRL-7250 was -27% and -23.5%.
`NC(CSCC(=O)O)C(=O)O` (configuration not stated): the Potency result in the experiment on TAB165, with W2 and in the experiment on MCC-13 was “inactive” throughout. The result with CRL-7250, with HEK293, with HaCat [1], in the experiment with NIH3T3, in the experiment with HACAT [2] and with HEK293T was inactive.
As for `Nc1ncnc2c1ncn2[C@@H]1O[C@H](CO)[C@@H](O)[C@H]1O`, the Potency result in the experiment with TAB165, in the experiment on W2 and in the experiment with MCC-13 was “inactive” throughout. Also, the outcome with CRL-7250, in the experiment on HaCat [1] and in the experiment with HACAT [2] was inactive. Moreover, the max response in the experiment with HEK293 was 1.55%; in the experiment with KB-3-1, 15.4%.
Consider `CN(C)CCCN1c2ccccc2CCc2ccccc21`, for which the max response is 0.991% with CRL-7250, -28.4% with HaCat [1], -10.8% in the experiment on KB-3-1 and -1.95% in the experiment on NIH3T3. In the experiment with HEK293, the Potency was 13.3 µM (active). Besides, in the experiment on MCC-13, the Potency result was “inactive”.
As for `Oc1cn2c(n1)Nc1ccc(Cl)c(Cl)c1C2`, the Potency result in the experiment on TAB165, in the experiment with W2 and in the experiment on MCC-13 was “inactive” throughout. The outcome in the experiment with CRL-7250, with HEK293, in the experiment on HaCat [1] and with NIH3T3 was inactive. Moreover, the outcome in the experiment on HACAT [2] and in the experiment on HEK293T was “inactive [at 17.4 µM]” each time.
As for `NC(=O)NNc1ccccc1`, the Potency entry in the experiment on TAB165, in the experiment with W2 and in the experiment on MCC-13 was “inactive” each time. The max response is 2.83% in the experiment on CRL-7250, 0.574% in the experiment on HEK293, -7.26% in the experiment on HaCat [1] and -2.02% in the experiment with NIH3T3.
For `Cn1cc[nH]c1=S`, the max response in the experiment with CRL-7250 was 4.5%. Further, the result in the experiment on HEK293, in the experiment on HaCat [1], with NIH3T3, in the experiment with HACAT [2] and in the experiment with HEK293T was inactive. Also, in the experiment on MCC-13, the Potency result is “inactive”.
Regarding `COc1ccc2c(c1)C(=O)N(CCc1ccc(S(=O)(=O)NC(=O)NC3CCCCC3)cc1)C(=O)C2(C)C`, the Potency entry in the experiment with TAB165, in the experiment on W2 and with MCC-13 was “inactive” in each case. Further, the max response is 2.02% and -12.3% in the experiment with CRL-7250; -11% in the experiment on HEK293; 4.11% in the experiment on HaCat [1]; 7.8% and -5.8% in the experiment on KB-3-1; -19.1% and -11.5% in the experiment on NIH3T3.
Consider `Cc1cc(CC(=O)O)n(C)c1C(=O)c1ccc(Cl)cc1`, for which the Potency entry with TAB165, in the experiment on W2 and in the experiment with MCC-13 was “inactive” in each case. In addition, the compound was classed as inactive in the experiment with CRL-7250, with HEK293 and in the experiment on HEK293T. Besides, the results for the max response with HaCat [1] and in the experiment with NIH3T3 were -1.31% and -0.54%, respectively.
For `O=c1[nH]c(=O)c2[nH]c(=O)[nH]c2[nH]1`, the Potency entry in the experiment with TAB165 and in the experiment on W2 was “inactive” each time. Further, the max response with CRL-7250 was -3.74%; with HEK293 it was -1.57%; with HaCat [1], 1.96%; in the experiment with KB-3-1, 23.1% and -16.9%. For the same compound, the compound was classed as inactive in the experiment on NIH3T3. Further, the activity change, negative = cytotoxicity with MCC-13 is -1.19% [at 9.22 µM].
With `O=C1O[C@H](CO)[C@@H](O)[C@H](O)[C@H]1O`, the compound was classed as inactive in the experiment on CRL-7250, in the experiment on HEK293, with HaCat [1], in the experiment on HACAT [2] and with HEK293T. In addition, in the experiment on NIH3T3, the max response was -2.57%. Moreover, the Potency entry with MCC-13 was “inactive”.
As to `Oc1cccc(O)c1`, the Potency result in the experiment with TAB165, in the experiment on W2 and in the experiment with MCC-13 was “inactive” throughout. Further, the max response in the experiment with CRL-7250 was -6.09%. For the same compound, the result in the experiment on HEK293, in the experiment on HaCat [1], in the experiment on NIH3T3, in the experiment on HACAT [2] and in the experiment on HEK293T was inactive.
Take `CCCn1cnc2c1c(=O)n(CCCCC(C)=O)c(=O)n2C`: the Potency result with TAB165 and in the experiment with MCC-13 was “inactive” in each case. Also, in the experiment on W2, the Potency is 15.1 µM (active). In addition, the max response in the experiment with CRL-7250 is -5.12%; with HEK293, -11.1%; in the experiment on HaCat [1], -0.92%; with KB-3-1, 4.64%; with NIH3T3, -3.42%.
In the case of `O=c1cc(CO)occ1O`, the Potency entry with TAB165, with W2 and with MCC-13 was “inactive” throughout. For the same compound, the max response in the experiment on CRL-7250 is -3.51%; in the experiment with HaCat [1], 2.79%; in the experiment with KB-3-1, 1.74% and -12.5%; with NIH3T3, -2.71%. Moreover, the outcome in the experiment with HEK293 and with HEK293T was inactive.
As for `Nc1ccc(S(=O)(=O)Nc2nccs2)cc1`, the Potency entry with TAB165, in the experiment with W2 and with MCC-13 was “inactive” in each case. The max response in the experiment with CRL-7250 was 0.415% and -2.54%; with HEK293 it was 3.95% and -4.18%; with HaCat [1], -0.23% and -23.1%; in the experiment with NIH3T3 it was 0.16% and -3.65%.
As for `CC12CCC(CC1)C(C)(C)O2`, the Potency result in the experiment with TAB165, with W2 and in the experiment with MCC-13 was “inactive” in each case. Moreover, the figures for the max response with CRL-7250, in the experiment on HaCat [1] and in the experiment on KB-3-1 were 3.08%, -2.38% and -7.48%, respectively. The call in the experiment on HEK293, in the experiment on NIH3T3 and in the experiment with HEK293T was inactive.
